# High-throughput results from PubChem.
# Most compounds without a hit are left out; they make up all but 15% or so of the library.
# ALOX12 inh: blocks human arachidonate 12S-lipoxygenase | hit rate 1.1% among 580,000 | AID 1671190 | Potency, µM (highest dose often 108 µM), inactives show at the top dose activity change, negative = inhibition, usual class: inhibitors | P18054 | purified 12hLO, xylenol orange hydroperoxide absorbance
#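 Purified human 12hLO (150 nM final) in 25 mM Hepes, 0.01% Triton X-100, pH 7.0 was preincubated 15 min at room temperature with compound. Then 40 uM arachidonic acid was added, 30 min. Hydroperoxide was read by Fe-XO absorbance ratio 573/405 nm.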
# TDP1 cell CPT: growth inhibition of DT40 Tdp1-/-;hTDP1 cells with camptothecin (screen for TDP1 inhibitors); chicken DT40 Tdp1-/-;hTDP1 cells + 20 nM CPT, ATP luminescence, 48 h; Potency, µM (titrated, usually from 46.2 µM), inactives show at the top dose activity change, negative = growth inhibition, usual class: inhibitors; hit rate 12% among 420,000; AID 686979; also: nearly all actives have a fitted effect of over 55% in size
#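 Chicken DT40 Tdp1-/- cells stably complemented with human TDP1 were seeded at 400 cells/well in medium containing 20 nM camptothecin, exposed to pin-transferred compounds, and grown at 37 °C for at least 48 hr. Viability was read as ATP luminescence.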
# ELG1 DNA repair: ELG1-dependent DNA repair inhibition; HEK293T ELG1-luciferase reporter, luminescence, 16 h; DNA damage induced by 5-fluorouridine; Potency, µM (titrated, usually from 46.1 µM), inactives show at the top dose activity change, negative = inhibition, usual class: inhibitors; hit rate 2.3% among 330,000; AID 504467; also: nearly all actives have a fitted effect of over 55% in size
#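 Luminescence from the luciferase reporter, measured 30 min after ONE-Glo reagent at room temperature, was the read-out. Beforehand, 2,000 cells per well were exposed for 16 hr at 37 °C to 5-fluorouridine together with compound or vehicle.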
# RORg inh: inhibitors of mouse ROR gamma transcriptional activity; Drosophila S2 Gal4-RORgamma UAS-luciferase reporter, 20 h; hit rate 5.4% among 310,000; P51450; AID 2551; Potency, µM (series often up to 53.6 µM), without a hit: at the highest dose activity change, negative = inhibition, actives largely listed as inhibitors; also: nearly all actives have a fitted effect of over 60% in size
# Target sequence (P51450 whole entry, looked up, the tested form may be a part): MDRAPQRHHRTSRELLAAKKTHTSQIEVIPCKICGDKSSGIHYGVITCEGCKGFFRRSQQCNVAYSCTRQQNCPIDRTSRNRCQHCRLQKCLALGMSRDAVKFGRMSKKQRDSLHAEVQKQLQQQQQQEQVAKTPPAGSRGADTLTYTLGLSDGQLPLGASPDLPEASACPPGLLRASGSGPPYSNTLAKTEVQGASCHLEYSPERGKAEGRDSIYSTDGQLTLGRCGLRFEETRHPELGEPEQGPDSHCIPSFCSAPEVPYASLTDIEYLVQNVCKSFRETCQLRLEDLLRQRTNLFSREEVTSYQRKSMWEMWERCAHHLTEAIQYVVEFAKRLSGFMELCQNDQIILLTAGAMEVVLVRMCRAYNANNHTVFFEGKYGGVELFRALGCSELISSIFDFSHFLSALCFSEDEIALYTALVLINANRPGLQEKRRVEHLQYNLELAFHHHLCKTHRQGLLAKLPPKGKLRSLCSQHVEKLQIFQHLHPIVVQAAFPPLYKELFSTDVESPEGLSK
#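 Read-out: Photinus luciferase luminescence; inhibitors lower reporter signal. Insect Schneider cells with Gal4-ROR gamma fusion under metallothionein promoter, UAS reporter; 700 uM final copper sulfate induction, 20 hr, ambient temperature.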
# TDP1 cell noCPT: qHTS for Inhibitors of human tyrosyl-DNA phosphodiesterase 1 (TDP1): qHTS in cells in absence of CPT; DT40 Tdp1-/- hTDP1 cells, no CPT, ATP luminescence, 48 h; Potency, µM (top dose mostly 46.2 µM), for the others: at the top dose activity change, negative = growth inhibition, hits mostly inhibitors; hit rate 15% among 420,000; AID 686978, 2013; also: nearly all actives have a fitted effect of over 55% in size
#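 Compound effects on proliferation are scored in DT40 Tdp1-/-;hTDP1 cells in the absence of CPT. ATP levels (CellTiter-Glo luminescence) are recorded after a ≥48 hr, 37 °C incubation.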
# Gal4-VP16 FLuc: Gal4-VP16 reporter inhibition counter-screen. Drosophila S2 Gal4-VP16 UAS-luciferase, luminescence, 20 h. Potency, µM (doses to about 53.6 µM), for the others: top-dose activity, negative = inhibition, hits mostly inhibitors. hit rate 3.5% among 310,000. AID 2546;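 also: Gal4-VP16 expression switched on by copper sulfate through the metallothionein promoter; nearly all actives have a fitted effect of over 50% in size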
# * marks the source's active call; other numbers are inactive results; i = inactive; ? = inconclusive; nt = not tested or not shown; [ ] = remark or other dose. Calls follow the shape of the dose curve; as a rule, active = well fitted curve in the direction sought with a large enough effect; inconclusive = small, poorly fitted or top-dose-only effect, or another doubt; inactive = no such curve, though single readings can be large; an effect the other way counts as inactive or inconclusive. % is scaled to controls: 0 for no effect and ±100 for the full control effect; potency is read from the fitted curve at half-maximal effect.
SMILES,ALOX12 inh,TDP1 cell CPT,ELG1 DNA repair,RORg inh,TDP1 cell noCPT,Gal4-VP16 FLuc
COC(=O)c1c(NC(=O)CS(=O)(=O)c2ccc(C)cc2)sc2c1CCCC2,?,?,nt,nt,16.4µM*,nt
COc1cccc(S(=O)(=O)Nc2ccc3c(c2)[C@@H]2C[C@@H](CC(=O)NCc4ccc(Cl)cc4)O[C@@H](CO)[C@@H]2O3)c1,-38.4%,18.4µM*,nt,nt,16.4µM*,nt
C=C(C)c1cccc(C(C)(C)NC(=O)N2CCCC(C)C2)c1 (stereo not drawn),10.7%,23.1µM*,3.2%,32.5%,?,-1.8%
Cc1ncoc1C(=O)N1CCCC(C(=O)c2ccc(-c3ccccc3)c(F)c2)C1 (stereo not drawn),-14.7%,?,?,?,?,-0.8%
O=C(N/N=C/c1ccc2c(c1)OCO2)c1cccc2ccccc12,-6.1%,2.06µM*,-12.1%,33.5%,3.26µM*,26.7%
Cc1sc2nc(C3CC3)nc(SCC(=O)N3CCCc4ccccc43)c2c1C,-8.8%,nt,?,-22.4%,nt,-16.9%
O=C(CSc1nc2[nH]ncc2c(=O)n1-c1ccc(Cl)c(Cl)c1)NCc1ccccc1Cl,2.8%,?,?,?,?,-18.6%
Cc1[nH]c2ccccc2c1C(=O)C(C)Sc1nnc(CCC(N)=O)n1C1CC1 (stereo not drawn),-29.0%,nt,nt,nt,nt,nt
Cc1ccccc1S(=O)Cc1ccc(C(=O)N2CCN(c3cccc(C)c3C)CC2)o1 (stereo not drawn),5.7%,0.651µM*,nt,nt,0.82µM*,nt
CC(=O)c1ccc(N2CCN(C(=O)c3ccco3)C(C)C2)c(F)c1 (stereo not drawn),?,?,-1.4%,12.4%,25.9µM*,-5.8%
CC(C)CCN1CCc2ncc(C(=O)NCc3ccccc3)n2CC1,31.5%[176 µM],nt,nt,nt,nt,nt
CCc1nnsc1C(=O)NC(C)c1ccc(SC)cc1 (stereo not drawn),4.6%,nt,nt,nt,nt,nt
O=C(CCc1ccc(O)c(O)c1)N/N=C/c1ccc2c(c1)OCO2,i,?,5.8µM*,-42.7%,?,?
O=C(CCCc1nc(-c2ccccc2)no1)Nc1cc(C(F)(F)F)cc(C(F)(F)F)c1,-19.4%,?,nt,nt,23.1µM*,nt
CCc1sc(C(=O)OCC(=O)c2ccc(OC)cc2OC)cc1C,2.8%,nt,nt,nt,nt,nt
Cc1cc(F)ccc1NC(=O)C(C)(C)c1ccccc1,-35.8%,nt,nt,nt,nt,nt
CC(CC(O)C1OC1(C)C)C1CCC2(C)C3=CCC4C(C)(C)C(=O)CCC4(C)C3CC[C@@]12C (stereo partly drawn),nt,5.17µM*,nt,5.6%,7.31µM*,?
COc1ccc(C)cc1C(C)NC(=O)c1n[nH]c(=O)c2ccccc12 (stereo not drawn),-15.2%,nt,nt,nt,nt,nt
CCN(CC)S(=O)(=O)c1ccc(OC(C)C)c(NC(=O)c2ccc(OC(F)F)cc2)c1,3.3%,nt,nt,nt,nt,nt
Cc1c(CC(=O)N2CCN(C(=O)C3COc4ccccc4O3)CC2)c(=O)oc2cc(O)cc(O)c12 (stereo not drawn),5.7%,2.9%,?,-6.4%,-4.9%,-6.0%
O=C1NCCCCCN(C(=O)NCc2ccc(F)cc2)[C@H]2CCC[C@@H]12,11.5%,nt,nt,nt,nt,nt
CNC(=S)NCc1ccc2[nH]c3c(c2c1)CCCC3,?,-1.7%,6.4%,17.8µM*,-22.1%,-14.0%
NC(=O)CC(NC(=O)Cc1ccc(Br)cc1)c1ccc(N2CCN(c3ccccn3)CC2)c([N+](=O)[O-])c1 (stereo not drawn),?,?,?,1.5%,-16.4%,-2.4%
O=C(CSCc1ccc(F)cc1)Nc1ccc(N2CCOCC2)cc1N1CCOCC1,-22.5%,?,?,nt,?,nt
FC(F)(F)c1ccccc1-n1c(-c2ccco2)n[nH]c1=S,?,-2.2%,?,14.1µM*,-19.7%,?
O=C1C=C(NCc2ccncc2)CC(c2ccccc2)C1 (stereo not drawn),0.0%,-14.1%,-4.6%,-10.3%,-15.3%,-11.3%
CC1Cc2ccccc2N1C(=O)CSc1nnc2c(n1)[nH]c1ccccc12 (stereo not drawn),-0.6%,?,0.2%,-6.1%,20.6µM*,3.7%
CC[C@H]1OC(=O)[C@H](C)C(=O)[C@H](C)[C@@H](O[C@H]2O[C@H](C)C[C@H](N(C)C)[C@@H]2O)[C@](C)(OC)C[C@@H](C)C(=O)[C@H](C)[C@H]2N(CCCCn3cnc(-c4cccnc4)c3)C(=O)O[C@]12C,4.85µM*,nt,nt,nt,nt,nt
